Measured values as given in PubChem BioAssay (NCATS).
Results filed as inconclusive are left out. The source made the active and inactive calls. The call rests on the fitted dose curve; in most records, active means well fitted cell-killing curve with a large enough effect; inconclusive means small, poorly fitted or top-dose-only effect, or effect the other way; inactive means flat fitted curve, though single readings scatter.

Assays:
Assay in all cases: Primary qHTS to identify gynecologic anti-cancer compounds using libraries of approved drugs and bioactive compounds (AID 1345084); further: nearly all actives have a fitted effect of over 55% in size
C33A = conditions: Gynecologic cancer cell panel viability, ATPlite luminescence, 48 h; series mostly up to 57.5 µM
Method in brief: (§1)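 Cells, 1,000 per well, plated 16 h, then exposed 48 h at 37 C to compounds. Viability by ATPlite luminescence after 15 min at room temperature.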

CAOV3 = conditions: Gynecologic cancer cell panel viability, ATPlite luminescence, 48 h; series mostly up to 57.5 µM
Method in brief: as §1

CASKI = conditions: Gynecologic cancer cell panel viability, ATPlite luminescence, 48 h; series mostly up to 57.5 µM
Method in brief: as §1

Es-2 = conditions: Gynecologic cancer cell panel viability, ATPlite luminescence, 48 h; series mostly up to 57.5 µM
Method in brief: as §1

HeLa = conditions: Gynecologic cancer cell panel viability, ATPlite luminescence, 48 h; series mostly up to 57.5 µM
Method in brief: as §1

Hek293T = conditions: Gynecologic cancer cell panel viability, ATPlite luminescence, 48 h, control line for the selectivity index; series mostly up to 57.5 µM
Method in brief: as §1

JEG-3 = conditions: Gynecologic cancer cell panel viability, ATPlite luminescence, 48 h; series mostly up to 57.5 µM
Method in brief: as §1

OV90 = conditions: Gynecologic cancer cell panel viability, ATPlite luminescence, 48 h; series mostly up to 57.5 µM
Method in brief: as §1
On the % scale 0 is the no-effect control and ±100 the full control effect.

COc1ccc(CNCc2cccc3ccccc23)cc1
inactive: Potency (C33A) | Potency (CAOV3) | Potency (CASKI) | Potency (Es-2) | Potency (HeLa) | Potency (Hek293T) | Potency (JEG-3)

CC(=O)OC1CC(O)(C(C)C)C2C(OC(=O)c3ccc(O)cc3)C=C(C)C(=O)CC12C (stereo not given)
inactive: Potency (C33A) | Potency (CAOV3) | Potency (CASKI) | Potency (Es-2) | Potency (HeLa) | Potency (Hek293T) | Potency (JEG-3)

CCC(C)CNCC(=O)N1CCc2sccc2C1COc1cccc(C)c1 (stereo not given)
inactive: Potency (C33A) | Potency (CAOV3) | Potency (CASKI) | Potency (Es-2) | Potency (HeLa) | Potency (Hek293T) | Potency (JEG-3)

CN1CCC(c2cn(C)c3ccc(OS(=O)(=O)c4c(F)cccc4F)cc23)CC1
inactive: Potency (C33A) | Potency (CAOV3) | Potency (CASKI) | Potency (Es-2) | Potency (HeLa) | Potency (Hek293T) | Potency (JEG-3)

C[C@@H]1O[C@@H](O[C@H]2[C@H](O[C@H]3CC[C@@]4(C)C(CC[C@]5(C)C4C=C[C@]46OC[C@@]7(CCC(C)(C)C[C@H]74)[C@@H](O[C@@H]4O[C@@H](C)[C@H](O)[C@@H](O)[C@H]4O)C[C@]65C)[C@]3(C)CO)O[C@H](CO)[C@@H](O)[C@@H]2O[C@@H]2O[C@H](CO)[C@@H](O)[C@H](O)[C@H]2O)[C@H](O)[C@H](O)[C@H]1O (stereo not given in full)
inactive: activity change, negative = cytotoxicity (C33A) -27.7% [at 11.6 µM] | activity change, negative = cytotoxicity (CAOV3) 9.8% [at 11.6 µM] | activity change, negative = cytotoxicity (CASKI) -9.63% [at 11.6 µM] | activity change, negative = cytotoxicity (Es-2) -13.3% [at 11.6 µM] | activity change, negative = cytotoxicity (HeLa) 21.7% [at 11.6 µM] | activity change, negative = cytotoxicity (Hek293T) -8.24% [at 11.6 µM] | activity change, negative = cytotoxicity (JEG-3) -15.7% [at 11.6 µM]

COC1C=C(C)C(O)(CO)C2(C)CCCC(C)(C)C12 (stereo not given)
inactive: Potency (C33A) | Potency (CAOV3) | Potency (CASKI) | Potency (Es-2) | Potency (HeLa) | Potency (Hek293T) | Potency (JEG-3) | Potency (OV90)

CCC(C)C1NC(=O)C(Cc2ccccc2)NC(=O)C(CCCCCC(=O)C(O)CO)NC(=O)C2CCCCN2C1=O (stereo not given)
inactive: Potency (C33A) | Potency (CAOV3) | Potency (CASKI) | Potency (Es-2) | Potency (HeLa) | Potency (Hek293T) | Potency (JEG-3)

N#Cc1cnc2c(Cl)cc(NCc3cn(CCN4CCCCCC4)nn3)cc2c1Nc1ccc(F)c(Cl)c1
inactive: Potency (C33A) | Potency (CAOV3) | Potency (CASKI) | Potency (Es-2) | Potency (HeLa) | Potency (Hek293T) | Potency (JEG-3)

O=C(NC[C@H](O)CN1CCc2ccccc2C1)c1ccnc(NC2CCC2)c1
inactive: Potency (C33A) | Potency (CAOV3) | Potency (CASKI) | Potency (Es-2) | Potency (HeLa) | Potency (Hek293T) | Potency (JEG-3)

COc1cc(/C=N\NC(=O)c2ccc3c(c2)OCO3)ccc1OCc1ccccc1
inactive: Potency (C33A) | Potency (CAOV3) | Potency (CASKI) | Potency (Es-2) | Potency (HeLa) | Potency (Hek293T) | Potency (JEG-3)

CNc1cccc(CCOc2ccc3c(c2)CN(CC(F)(F)F)C(=O)[C@H](CC(=O)O)C3)n1
inactive: Potency (C33A) | Potency (CAOV3) | Potency (CASKI) | Potency (Es-2) | Potency (HeLa) | Potency (Hek293T) | Potency (JEG-3) | Potency (OV90)

O=C1COC2(CCN(S(=O)(=O)c3ccc(-c4ccc5cccnc5c4)cc3)CC2)CN1C1CC1
inactive: Potency (C33A) | Potency (CAOV3) | Potency (CASKI) | Potency (Es-2) | Potency (HeLa) | Potency (Hek293T) | Potency (JEG-3)

Cc1nc2cc(C(=O)NCc3ccccn3)nn2c(C)c1Cc1cccc(Cl)c1
inactive: Potency (C33A) | Potency (CAOV3) | Potency (CASKI) | Potency (Es-2) | Potency (HeLa) | Potency (Hek293T) | Potency (JEG-3)

CO[C@H]1C[C@@H]2CC[C@@H](C)[C@@](O)(O2)C(=O)C(=O)N2CCCC[C@H]2C(=O)O[C@H]([C@@H](C)C[C@@H]2CC[C@@H](O)[C@H](OC)C2)CC(=O)[C@H](C)/C=C(\C)[C@@H](O)[C@@H](OC)C(=O)[C@H](C)C[C@H](C)/C=C/C=C/C=C/1C
inactive: Potency (C33A) | Potency (CAOV3) | Potency (CASKI) | Potency (Es-2) | Potency (HeLa) | Potency (Hek293T) | Potency (JEG-3)

O=C(OC1CN2CCC1CC2)N1CCc2ccccc2C1c1ccccc1 (stereo not given)
inactive: Potency (C33A) | Potency (CAOV3) | Potency (CASKI) | Potency (Es-2) | Potency (HeLa) | Potency (Hek293T) | Potency (JEG-3)

COc1cccc(N2CCN(C3=Nc4c(F)cccc4[C@H](CC(=O)O)N3c3cc(C(F)(F)F)ccc3OC)CC2)c1
inactive: Potency (C33A) | Potency (CAOV3) | Potency (CASKI) | Potency (Es-2) | Potency (HeLa) | Potency (Hek293T) | Potency (JEG-3) | Potency (OV90)

COc1cc(C#N)ccc1S(=O)(=O)Nc1ccc2c(c1)cc(C)c(=O)n2C
inactive: Potency (C33A) | Potency (CAOV3) | Potency (CASKI) | Potency (Es-2) | Potency (HeLa) | Potency (Hek293T) | Potency (JEG-3) | Potency (OV90)

CCCCc1ccc(NS(=O)(=O)c2ccc(F)cc2)cc1
inactive: Potency (C33A) | Potency (CAOV3) | Potency (CASKI) | Potency (Es-2) | Potency (HeLa) | Potency (Hek293T) | Potency (JEG-3) | Potency (OV90)

COc1cc(/C=C/C(=O)NCCn2c(C(F)(F)F)cc3ccccc32)cc(OC)c1OC
inactive: Potency (C33A) | Potency (CAOV3) | Potency (CASKI) | Potency (Es-2) | Potency (HeLa) | Potency (Hek293T) | Potency (JEG-3) | Potency (OV90)

O=S(=O)(NCc1ccccn1)c1ccc(Br)c2ccccc12
inactive: Potency (C33A) | Potency (CAOV3) | Potency (CASKI) | Potency (Es-2) | Potency (HeLa) | Potency (Hek293T) | Potency (JEG-3) | Potency (OV90)

CC(=O)C=C=C1C(C)(C)CC(O)CC1(C)O[C@@H]1O[C@H](CO[C@H]2OC[C@](O)(CO)[C@H]2O)[C@@H](O)[C@H](O)[C@H]1O (stereo not given in full)
inactive: Potency (C33A) | Potency (CAOV3) | Potency (CASKI) | Potency (Es-2) | Potency (HeLa) | Potency (Hek293T) | Potency (JEG-3) | Potency (OV90)
